Drawing on PubChem BioAssay, this text covers composite z-score for 27 compounds.

The nature of the assay: probe aShh binding to arrayed compounds – biochemical, biotinylated probe, 635/667 nm fluorescence, primary screen (AID 1114).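 Also: probe is biotin-labelled aShh protein from a stem cell growth factor screen; measures binding of labelled protein to compounds printed on the slide; score merges feature fluorescence at 667 nm with signal-to-noise.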 Conditions: small-molecule microarray, higher = more signal.
Compound `COC(=O)[C@@]1(Cc2ccccc2)[C@H]2c3cc(C(=O)N4CCCC4)[nH]c3C[C@H]2CN1C(=O)c1ccccc1` returned a composite z-score of -0.243.

With `O=C(O)[C@H](Cc1ccccc1)n1cc(-c2ccccn2)nn1`, the composite z-score was -0.0866.

In the case of `O=C1O[C@@H](c2ccccc2)[C@@H](c2ccccc2)N2[C@@H](c3ccccc3OCCO)[C@]3(C(=O)Nc4ccc(C#CCCO)cc43)[C@@H](C(=O)N3CCN(c4ncccn4)CC3)[C@H]12`, the composite z-score was -0.16.

`COc1ccc([Si](C)(C)[C@@H]2[C@@H](CCO)O[C@]3(C(=O)N(Cc4cccc(N5C(=O)c6ccccc6Oc6ccccc65)c4)c4ccccc43)[C@H]2C)cc1` gave a composite z-score of -0.221.

Turning to `CN(C)CCCN1C(=O)[C@@]2(c3ccc([N+](=O)[O-])cc3)CC(=O)N(CC34CC5CC(CC(C5)C3)C4)[C@@H]2c2ccc(CO)cc21`, the composite z-score amounted to 0.111.

In turn, `C[C@]12C(=O)N(CCCCCCO)[C@@H]3C(=O)N(c4ccc(Cl)cc4)CC=CC31O[C@@H]1/C=C\CCCOC(=O)C12` (some centres not stated) had a composite z-score of -0.0813.

As for `CC1CC/C=C\[C@H]2OC34C=CCN(c5ccc6ccccc6c5)C(=O)[C@H]3N(C(CO)C(C)C)C(=O)[C@@H]4C2C(=O)O1` (some centres not stated), the composite z-score was -0.164.

As for `O=C1O[C@@H](c2ccccc2)[C@@H](c2ccccc2)N2[C@@H](c3ccc(O)cc3)[C@]3(C(=O)Nc4ccc(C#CC5=CCCCC5)cc43)[C@@H](C(=O)N3CCN(c4ncccn4)CC3)[C@H]12`, the composite z-score amounted to 0.0756.

In turn, `C[C@H]1ON(c2ccc(C(=O)OC(C)(C)C)cc2)[C@@H](c2ccc(O)cc2)[C@@H]1C(=O)N1C(=O)OC[C@@H]1c1ccccc1` showed a composite z-score of -0.341.

In turn, `CCOC(=O)C[C@H]1[C@H](OC(=O)Cc2ccc3c(c2)OCO3)[C@@H](NC(=O)C2CCCCC2)c2cc(OCCCO)ccc2N1C(=O)c1ccc2ccccc2n1` showed a composite z-score of -0.164.

Turning to `CN1C(=O)C2C=CC(C(O)c3c(F)cccc3Cl)N(Nc3ccccc3)C2C1=O` (configuration not stated), the composite z-score is 0.432.

With `COCCCNC(=O)[C@]1(Cc2ccccc2CN=[N+]=[N-])N=C(c2ccc(OCCCO)cc2)O[C@@H]1c1ccccc1`, the composite z-score was -0.279.

In the case of `[N-]=[N+]=NCc1ccccc1C[C@@]1(C(N)=O)N=C(c2ccc(OCCCO)cc2)O[C@@H]1c1ccccc1CN=[N+]=[N-]`, the composite z-score stood at 0.19.

Compound `COC(=O)[C@@]1(Cc2ccc(OC)cc2)[C@H]2c3cc(C(=O)N4CCCC4)n(CCc4cc5ccccc5[nH]4)c3C[C@H]2CN1C(=O)c1ccccc1` came in with a composite z-score of -0.19.

On to `COCCOC(=O)N1C(=O)[C@@]2(c3cc(C#Cc4ccc(OC)cc4)ccc31)[C@H](C(=O)NC[C@H](O)c1ccccc1)[C@H]1C(=O)O[C@H](c3ccccc3)[C@H](c3ccccc3)N1[C@@H]2c1ccc(O)cc1`, for which the composite z-score was 0.875.

As for `C=CC[C@@]12N=C(c3ccc(OCCCO)cc3)O[C@@H]1c1ccccc1N(CCS(=O)(=O)c1ccccc1)C2=O`, the composite z-score came out at 0.147.

Take `C=CCN1C(=O)[C@]2(CC=C)N=C(c3ccc(OCCCO)cc3)O[C@@H]2c2ccccc21`: the composite z-score came to 0.0253.

With `Cc1ccc(S[C@]2(C(=O)NCC(C)C)CC(=O)N(Cc3ccccc3Cl)[C@@H]2c2ccc(CO)cc2I)cc1`, the composite z-score was -0.221.

As to `COc1ccccc1CN1C(=O)c2ccccc2[C@](Cc2ccccc2I)(C(=O)NC(C)C)[C@@H]1c1ccc(CO)cc1`, the composite z-score stood at 0.131.

In turn, `CCOc1cc(C(O)C2C=CC3C(=O)N(C4CCCCC4)C(=O)C3N2Nc2ccc(OC)cc2)ccc1O` (configuration not stated) yielded a composite z-score of 0.06.

Consider `COCCOC(=O)N1C(=O)[C@@]2(c3cc(C#Cc4ccc(OC)cc4)ccc31)[C@H](C(=O)N1CCCCCCC1)[C@H]1C(=O)O[C@H](c3ccccc3)[C@H](c3ccccc3)N1[C@@H]2c1ccc(O)cc1`, for which the composite z-score is 0.603.

For `C=C(C(=O)CC[C@H](OC(=O)c1cccnc1)c1ccc(CO)o1)C(C)C`, the composite z-score worked out at 0.39.

Regarding `COC(=O)[C@H](Cc1ccccc1)N1CC(/C=C/C2CC2)=C[C@@H]1[C@@H](O)Cc1ccccc1`, the composite z-score was -0.0035.

On to `COC(=O)[C@@]1(Cc2ccc(OC)cc2)[C@H]2c3cc(C(=O)N(C)C)n(Cc4nc5ccccc5[nH]4)c3C[C@H]2CN1C(=O)c1ccccc1`, for which the composite z-score was determined as 0.361.

In turn, `CN(C)C(=O)[C@]1(CCC(=O)OC(C)(C)C)N=C(c2ccc(OCCCO)cc2)O[C@@H]1c1ccccc1` registered a composite z-score of 0.0793.

As to `COCCOC(=O)N1C(=O)[C@@]2(c3cc(C#CC4(O)CCCCCC4)ccc31)[C@H](C(N)=O)[C@H]1C(=O)O[C@H](c3ccccc3)[C@H](c3ccccc3)N1[C@@H]2c1ccccc1OCCO`, the composite z-score was -0.223.

In turn, `Cc1ccc(S[C@]2(C(=O)NCC(F)(F)F)CC(=O)N(Cc3ccccc3)[C@@H]2c2ccc(CO)cc2)cc1` came in with a composite z-score of -0.268.
